Assay outcomes: PubChem, several laboratories
Jurkat NFkB inh – lowers PMA/ionomycin-induced NF-kB signal in Jurkat cells; PMA/ionomycin-induced NF-kB luciferase reporter, luminescence; inhibition, % at 4 µM; hit rate 0.53% among 330,000; in the data active = inhibition above about 50%
esBAF inh – SWI/SNF esBAF complex inhibition; mouse ES cells, Bmi1-luciferase knock-in reporter, 24 h; 100% = twice the neutral-well signal; reporter increase, % at 12.5 µM; hit rate 2% among 350,000; AID 602393; in the data active = activation above about 40%; inconclusive = no clear call, values can overlap the other calls;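 also: 0% = median of the plate's neutral control wells and 100% = double that signal; a rise in the Bmi1 reporter signal indicates esBAF inhibition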
SMARCA2 act – increases SMARCA2 function in MMTV reporter cells. activation, % at 9.1 µM. AID 652017. hit rate 1% among 370,000. MG213 cells, MMTV-luciferase reporter, dexamethasone, overnight; in the data active = activation above about 7.8%;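 also: 0% = vehicle wells and 100% = reference activator wells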
697 NFkB inh – lowers PMA/ionomycin-induced NF-kB signal in 697 B cells. 697 B-cell NF-kB luciferase reporter, 16 h. hit rate 0.33% among 330,000. inhibition, % at 4 µM; in the data active = inhibition above about 35%
Gli-Sufu antag – Gli-Sufu pathway antagonism | Sufu-KO-LIGHT fibroblasts, Gli luciferase reporter luminescence | inhibition, % at 5 µM | hit rate 0.74% among 340,000;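 active = inhibition above about 55%, limit read from the data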;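 also: 0% = DMSO-treated cells and 100% = wells with medium but no cells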
SMARCA2 conf – SMARCA2 activation, confirmation screen | shares compounds with SMARCA2 act | MG213 cells, MMTV-luciferase with dexamethasone, luminescence, overnight; MG213 cells expressing E1A, Rb sequestered; DMSO wells 0%, reference activator 100% | hit rate 30% among 3,500 | AID 652260 | activation, % at 9.1 µM;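 active = activation above its plate's cutoff, the mean activation of tested wells plus 3 SD, cut at about 7.9% in these data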
VP16 Luc act – activates GAL4-VP16 luciferase, flagging SMARCA2 activator hits. shares compounds with SMARCA2 act. HEK293 GAL4-VP16 pG5luc reporter, luciferase luminescence; scaled: DMSO wells 0%, SAHA wells 100%. activation, % at 9.1 µM. hit rate 41% among 3,500. AID 686939;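 active = activation above the solvent-only control well mean plus 3 SD, averaged across control plates, cut at about 5.2% in these data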
* hit, by the source's call; ? = inconclusive; . = not tested or not shown. Rows were chosen to be rich in hits. Some 3.3% of all compounds tested hit in one or more screens of this group.

SMILES | Jurkat NFkB inh | esBAF inh | SMARCA2 act | 697 NFkB inh | Gli-Sufu antag | SMARCA2 conf | VP16 Luc act
CNc1nc(Cl)nc(Nc2ccccc2)n1 | 5 | . | -3 | -10 | -7 | . | .
COc1ccc(Cc2nc3ccc(C(=O)NCCn4cccn4)cc3o2)cc1 | 0 | -5 | 4 | -9 | 1 | . | .
COc1ccc2oc3cc(NCCN(C)C)ccc3c(=O)c2c1 | . | -36 | 21* | . | . | 38* | 13*
CC(=O)Nc1cccc(-c2cc(NC(C)=O)c3ncc(-c4cccc(C(C)=O)c4)n3c2)c1 | . | 11 | 8.9* | . | . | 4 | 1
CO[C@@H]1CN(C)C(=O)c2cc(NS(=O)(=O)c3ccccc3C)ccc2OC[C@@H](C)N(S(C)(=O)=O)C[C@H]1C | . | 6 | . | . | . | . | .
O=C(Nc1ccc(F)cc1)C(c1ccccc1)N1CCN(c2ccncc2)CC1 (configuration not stated) | . | . | 8.3* | . | . | 2 | 0
COc1ccc(S(=O)(=O)Nc2ccc3c(c2)C(=O)N([C@H](C)CO)C[C@@H](C)[C@H](CN(C)S(=O)(=O)c2cccs2)OCCCC[C@H](C)O3)cc1 | . | 2 | . | . | . | . | .
COC(=O)c1ccc(CSc2nc3ccccc3s2)o1 | -68 | 47* | 14* | -54 | -24 | 3 | 2
CCCC#Cc1ccc2c(c1)O[C@@H](CN(C)S(=O)(=O)c1cccc(OC)c1)[C@@H](C)CN([C@@H](C)CO)S2(=O)=O | . | 7 | . | . | . | . | .
O=C(c1ccco1)N(CCCN1CCOCC1)c1nc(-c2ccc(F)cc2)cs1 | -11 | -5 | -2 | 3 | 6 | . | .
Cc1ccsc1/C=C/c1ccc2cccc(O)c2n1 | -148 | . | 13* | -144 | 11 | -9 | 19*
Clc1ccc(CO/N=C2\CCCc3nonc32)cc1 | -21 | . | 13* | -29 | -16 | 8.1* | 4
COc1ccc(CNCCC2(Cc3ccccc3)CC(C)N(C)CC2C)cc1OC (configuration not stated) | -14 | . | 8.3* | -8 | 14 | 5 | 2
O=C(OCC(=O)N1CCCC1)c1c[nH]c2ccccc12 | -19 | 26 | 7 | -15 | -21 | . | .
Cc1nc(-c2ccc([N+](=O)[O-])cc2)sc1C(=O)O | -11 | 16 | 9.6* | -17 | -9 | 6 | 1
Clc1ccc(CSc2ccc(-c3ccco3)nn2)cc1 | -14 | . | 1 | -11 | -31 | . | .
COc1cc(-c2cc(C(=O)Nc3c(Cl)cc(Cl)cc3Cl)c3ccccc3n2)cc(OC)c1OC | 4 | . | -2 | 3 | 19 | . | .
COc1ccc(/C=N/Nc2nccnc2Cl)cc1 | -74 | -50 | 8.7* | -77 | -53 | 5 | 12*
COc1ccc(-c2ccc3c(n2)CCCN3Cc2ccccc2C(F)(F)F)cc1 | . | . | 8.2* | . | . | 3 | 5.8*
S=C(NCc1ccncc1)Nc1ccc(Br)cc1Cl | -1 | . | -1 | -16 | 21 | . | .
O=C(NC1CCC1)c1ccc(C#CC2CC2)c[n+]1[O-] | . | . | 15* | . | . | 11* | 5.2*
CNC[C@@H]1Oc2c(NC(=O)c3ccncc3)cccc2C(=O)N([C@@H](C)CO)C[C@@H]1C | . | 1 | . | . | . | . | .
Cc1nnc(Sc2cc(NCCCO)c([N+](=O)[O-])c3nonc23)s1 | . | . | 10* | . | -2 | -14 | 1
CC(C)NC(=O)N(C)C[C@@H]1Oc2c(NC(=O)c3nc4ccccc4s3)cccc2C(=O)N([C@@H](C)CO)C[C@@H]1C | . | 3 | . | . | . | . | .
Cc1cc(/C=N/NC(=O)c2ccncc2)c(C)n1-c1ccccc1 | -3 | . | 4 | -25 | -16 | . | .
SMILES | Jurkat NFkB inh | esBAF inh | SMARCA2 act | 697 NFkB inh | Gli-Sufu antag | SMARCA2 conf | VP16 Luc act
Fc1ccc(Oc2nc(-c3ccccn3)nc3ccccc23)cc1 | -10 | . | 9.0* | -35 | -29 | -5 | 3
COc1ccccc1/C=C/C(=O)OCC(=O)Nc1ccc(Cl)cn1 | 5 | 5 | 8.9* | -11 | 0 | 11* | 1
COCc1cc(C)nc(N/N=C/c2ccc(Cl)c(Cl)c2)c1C#N | -4 | . | 8.3* | -4 | 7 | -2 | 0
COc1ccccc1NS(=O)(=O)c1cc(NC(=O)c2[nH]c(C)c(C(C)=O)c2C)ccc1N1CCOCC1 | 29 | . | 9.9* | -4 | 7 | 11* | 6.0*
COc1ccc(Nc2cc(C(=O)NCCCN3CCOCC3)c3ccccc3n2)cc1OC | -8 | 7 | 9.8* | 8 | 8 | 1 | 1
C[C@@H]1CN([C@H](C)CO)C(=O)c2cc(NS(=O)(=O)c3ccccc3)ccc2O[C@H]1CN(C)S(C)(=O)=O | . | -1 | . | . | . | . | .
CCC(=O)Nc1ccc2c(c1)OC[C@@H](C)N(C(=O)c1cccnc1)C[C@H](C)[C@@H](OC)CN(C)C2=O | . | -3 | . | . | . | . | .
COc1ccccc1NS(=O)(=O)c1cc(NC(=O)c2ccccc2C)ccc1N1CCOCC1 | . | -3 | 0 | . | 5 | . | .
COCC(=O)N1C[C@H](C)[C@@H](OC)CN(C)C(=O)c2cc(NC(=O)c3ccc(F)cc3)ccc2OC[C@@H]1C | . | -1 | . | . | . | . | .
CCOC(=O)c1ccc(NC(=S)N(CCN(C)C)C(C)c2ccncc2)cc1 (configuration not stated) | -3 | 10 | 11* | -12 | 1 | -2 | -1
CC(=O)c1c(C)[nH]c(-c2ccccc2)nc1=S | 11 | . | 11* | -4 | 2 | -3 | 0
Cc1ccc(C)n1-n1cnc2sc(-c3ccccc3)cc2c1=O | -2 | 18 | -2 | -5 | -15 | . | .
O=C(CCl)Oc1ccc2occ(C(=O)c3cccs3)c2c1 | -55 | 93* | 8.6* | -124 | -10 | 4 | 6.5*
CC1CCc2nc(NC(=O)C3CCCO3)sc2C1 (configuration not stated) | -148 | -25 | 2 | -139 | -29 | . | .
C=CCn1c(=NC(=O)c2cccs2)sc2cccc(OC)c21 | -15 | 2 | -1 | -6 | -12 | . | .
C[C@@H]1CN([C@@H](C)CO)C(=O)Cc2cc(NC(=O)CCC(F)(F)F)ccc2O[C@H]1CN(C)C(=O)Nc1ccc(F)cc1 | . | 1 | . | . | . | . | .
O=C1/C(=C/c2cccs2)SC(=S)N1c1ccccc1 | -10 | 36 | -3 | -39 | 16 | . | .
CCOc1ccc(NC(=O)CSc2nccn2Cc2ccco2)cc1 | -52 | 21 | 11* | -26 | -23 | 1 | 5
CC(C)NC(=O)N(C)C[C@H]1Oc2ccc(NC(=O)Nc3cccc4ccccc34)cc2C(=O)N([C@@H](C)CO)C[C@H]1C | . | -2 | . | . | . | . | .
COc1cccc(C(=O)NCC(=O)N/N=C/c2ccc3c(c2)OCO3)c1 | -7 | 8 | 8.0* | -3 | 17 | 2 | 0
Cc1ccc(C(=O)N/N=C2\CCc3ccccc32)c(C)c1 | -70 | . | 8.5* | -102 | -92 | 7 | 11*
